# In PubChem BioAssay AID652048 (National Center for Advancing Translational Sciences (NCATS), 2013):
# Several values for one entry are separate records, joined by “and”; a condition that tells them apart may be missing. Identical values can stand only once. Screen size: about 410,000 compounds; about 2,400 (0.59%) were called active. Cut-off read from the data, not from the text of the source: active = max activation above about 30%; inactive = the rest. For the sample, actives were picked, then their nearest neighbours and some compounds at random. The source holds several records for some structures; these can differ, active in one and inactive in another.
# Target: D(3) dopamine receptor (Homo sapiens) (UniProt P35462)
# Assay: qHTS of D3 Dopamine Receptor Agonist: qHTS; note: 0% is about no effect
# Conditions: D3R DiscoveRx beta-arrestin cells, luminescence, 90 min; stronger effect = higher value
# In short: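 Agonist-mode cell screen: cells plated at 1500/well and incubated overnight at 37 °C, then exposed to library compounds for 90 min at 37 °C. Detection reagent was added for 30–60 min at room temperature, and luminescence was read.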
# Chain of D(3) dopamine receptor (Homo sapiens) (P35462 whole entry, looked up): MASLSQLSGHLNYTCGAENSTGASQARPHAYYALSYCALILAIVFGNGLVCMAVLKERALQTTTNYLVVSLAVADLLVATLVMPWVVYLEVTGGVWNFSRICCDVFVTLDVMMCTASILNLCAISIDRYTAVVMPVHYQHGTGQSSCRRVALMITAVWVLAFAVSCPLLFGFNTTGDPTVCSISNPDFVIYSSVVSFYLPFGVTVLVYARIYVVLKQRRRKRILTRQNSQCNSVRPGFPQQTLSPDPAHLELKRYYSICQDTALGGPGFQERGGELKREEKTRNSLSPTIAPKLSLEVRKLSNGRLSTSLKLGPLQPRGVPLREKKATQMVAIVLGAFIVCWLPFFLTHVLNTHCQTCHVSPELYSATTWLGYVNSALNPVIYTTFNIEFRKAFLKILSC
row,SMILES,max activation
1,COc1ccc(NC(=O)CCN2CCN(CCO)CC2)cc1,4.05% (inactive)
2,O=C(Nc1ccc(O)cc1)c1ccccc1O,-0.0653% (inactive)
3,CC(C)(C)OC(=O)N1CCC(c2c(C(=O)NCCc3ccsc3)cnn2-c2ccc(F)cc2F)CC1,6.51% (inactive)
4,Cc1c(C=O)c2ccccn2c1C(=O)c1ccncc1,31.8% (active)
5,CC(CCc1ccccc1)NC(=O)c1cnc(Cl)c(Cl)c1 (stereo unspecified),-0.183% (inactive)
6,COc1ccc(CNC(=O)CCc2c(C)nn(-c3ccc(N4CCCC4)nn3)c2C)cc1,9.29% (inactive)
7,CCOc1ccccc1NC(=O)CCn1cnnn1,4.34% (inactive)
8,CS(=O)(=O)N(Cc1ccc(Cl)cc1)c1ccc(C(=O)NCCSCc2ccco2)cc1,0.47% (inactive)
9,Cc1ccc(OCCSc2nc(-c3cccs3)nc3cc(=O)[nH]n23)cc1Cl,6.63% (inactive)
10,O=C(CC1C(=O)NCCN1C(=O)c1ccc([N+](=O)[O-])cc1)Nc1cccc(Cl)c1 (stereo unspecified),38.6% (active)
11,O=C1c2ccccc2S(=O)(=O)N1Cc1c(F)cccc1Cl,-0.264% (inactive)
12,Cc1ccc(NC(=O)c2oc3ccc(S(=O)(=O)N4CCCCC4)cc3c2C)cc1Cl,-12.7% (inactive)
13,COc1ccc2c(c1)c(=Cc1ccc(N(C)C)cc1)c1cc(-c3ccccc3)[n+](C)n12,1.19% (inactive)
14,Cc1ccccc1CNC(=O)c1cccc(NC(=O)c2nsc3ccccc23)c1,8.47% (inactive)
15,Cc1ccc(-c2nc3cccc(C)n3c2Nc2ccc3c(c2)OCCO3)cc1,-6.45% (inactive)
16,O=c1c(=O)n(Cc2c(F)cccc2Cl)ccn1Cc1ccccc1,-9.07% (inactive)
17,COc1ccc(-c2noc(CCC(=O)N3CCN(c4cccc(C)c4)CC3)n2)cc1,35.7% (active)
18,NNc1nnc(NN)c2ccccc12,-0.65% (inactive)
19,COc1ccc(-c2nc3cnccn3c2NC2CCCCC2)cc1-c1cccc(Cl)c1,7.25% (inactive) and 47.9% (active)
20,Cc1cc(Cl)ccc1NC(=S)N1CCC(C(N)=O)(N2CCCCC2)CC1,5% (inactive)
21,CCOc1ccc(CNC(=O)C2CCN(c3nnc(-n4cccc4CNc4ccc(C)cc4)s3)CC2)cc1OC,1.82% (inactive)
